The record followed here is publication PMC7862700, “An all-to-all approach to the identification of sequence-specific readers for epigenetic DNA modifications on cytosine”.

Experiment in all cases: DAPPL (digital affinity profiling via proximity ligation, sequencing); 10 mM Tris-HCl pH 7.5, 50 mM NaCl, 1 mM DTT, 4% glycerol, room temperature, 30 min; GST-TFs on glutathione beads, 16-mer random dsDNA library, 0.1% formaldehyde crosslink after washing; high values mean tight binding
What all share (conditions): protein: recombinant; tags: N-terminal GST; dsDNA, one strand shown

One assay concerns the target T1, ERF (Homo sapiens, UniProt P50548 1-548).
T1 sequence: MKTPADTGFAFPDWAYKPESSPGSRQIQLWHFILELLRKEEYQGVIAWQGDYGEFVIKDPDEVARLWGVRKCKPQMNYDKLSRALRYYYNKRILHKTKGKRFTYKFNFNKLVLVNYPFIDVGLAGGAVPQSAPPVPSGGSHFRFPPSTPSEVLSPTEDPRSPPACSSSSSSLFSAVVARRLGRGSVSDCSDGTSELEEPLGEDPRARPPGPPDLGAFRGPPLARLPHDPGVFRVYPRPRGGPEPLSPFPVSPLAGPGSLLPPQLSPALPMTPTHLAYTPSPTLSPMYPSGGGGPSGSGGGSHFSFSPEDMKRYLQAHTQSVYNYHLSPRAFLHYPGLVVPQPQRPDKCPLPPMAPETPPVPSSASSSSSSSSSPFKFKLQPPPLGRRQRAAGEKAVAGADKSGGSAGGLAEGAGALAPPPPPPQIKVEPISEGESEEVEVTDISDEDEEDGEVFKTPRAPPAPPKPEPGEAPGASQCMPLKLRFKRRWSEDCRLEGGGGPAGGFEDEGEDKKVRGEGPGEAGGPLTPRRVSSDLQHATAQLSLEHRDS
The essentials: (§1)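 Binding signal is each hexamer's read frequency for a factor divided by its frequency in the tag-only sample. The factors were GST-fused human transcription factors from yeast, captured on glutathione beads, DNA-barcoded and pooled with that sample. Pools were incubated with 200 nmole of a random double-stranded 16-mer DNA library in Tris/NaCl/DTT/glycerol buffer at room temperature for 30 min, then washed, crosslinked with 0.1% formaldehyde, proximity-ligated with BsaI/T4 ligase (1 h, 37 °C), PCR-amplified and sequenced on an Illumina NextSeq500.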

The next assay addresses T2, ETV3L (Homo sapiens, UniProt Q6ZN32 1-361).
T2 sequence: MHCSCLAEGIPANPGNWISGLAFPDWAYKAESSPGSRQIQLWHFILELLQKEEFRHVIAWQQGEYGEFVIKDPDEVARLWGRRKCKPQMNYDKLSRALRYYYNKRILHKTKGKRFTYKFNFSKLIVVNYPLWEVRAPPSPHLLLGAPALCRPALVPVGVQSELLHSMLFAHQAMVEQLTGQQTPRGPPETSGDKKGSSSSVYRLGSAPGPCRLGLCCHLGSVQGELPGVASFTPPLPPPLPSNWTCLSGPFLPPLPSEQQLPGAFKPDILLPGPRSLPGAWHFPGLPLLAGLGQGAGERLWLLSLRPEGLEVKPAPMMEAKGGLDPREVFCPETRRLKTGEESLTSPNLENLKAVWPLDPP
A digest of the protocol:
as §1

The next assay concerns the target T3, ETS2 (Homo sapiens, UniProt P15036 1-469).
T3 sequence: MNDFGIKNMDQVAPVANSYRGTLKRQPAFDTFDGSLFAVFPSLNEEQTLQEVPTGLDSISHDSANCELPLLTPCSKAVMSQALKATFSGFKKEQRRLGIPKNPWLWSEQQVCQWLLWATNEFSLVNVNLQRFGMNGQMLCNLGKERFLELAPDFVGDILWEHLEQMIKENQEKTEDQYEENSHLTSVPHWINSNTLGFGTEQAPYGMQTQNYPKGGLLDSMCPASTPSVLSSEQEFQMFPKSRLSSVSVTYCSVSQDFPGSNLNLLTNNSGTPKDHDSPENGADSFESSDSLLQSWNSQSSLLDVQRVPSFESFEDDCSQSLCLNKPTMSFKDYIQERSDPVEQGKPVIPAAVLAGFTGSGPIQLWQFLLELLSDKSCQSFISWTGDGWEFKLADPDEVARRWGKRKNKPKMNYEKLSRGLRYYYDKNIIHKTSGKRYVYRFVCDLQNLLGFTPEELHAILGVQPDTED
The essentials:
as §1

A further assay concerns the target T4, SPDEF (Homo sapiens, UniProt O95238 1-335).
T4 sequence: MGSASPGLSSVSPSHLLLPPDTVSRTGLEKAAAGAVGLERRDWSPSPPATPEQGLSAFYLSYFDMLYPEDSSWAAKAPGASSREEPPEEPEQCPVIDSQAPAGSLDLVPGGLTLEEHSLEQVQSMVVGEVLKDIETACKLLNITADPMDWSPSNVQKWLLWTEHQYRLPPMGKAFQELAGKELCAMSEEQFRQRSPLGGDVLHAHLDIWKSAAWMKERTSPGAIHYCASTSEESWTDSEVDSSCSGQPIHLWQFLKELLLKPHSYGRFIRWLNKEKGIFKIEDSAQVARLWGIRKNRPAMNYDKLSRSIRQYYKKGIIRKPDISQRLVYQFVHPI
A digest of the protocol:
as §1

Another assay addresses T5, ETV7 (Homo sapiens, UniProt Q9Y603 1-341).
T5 sequence: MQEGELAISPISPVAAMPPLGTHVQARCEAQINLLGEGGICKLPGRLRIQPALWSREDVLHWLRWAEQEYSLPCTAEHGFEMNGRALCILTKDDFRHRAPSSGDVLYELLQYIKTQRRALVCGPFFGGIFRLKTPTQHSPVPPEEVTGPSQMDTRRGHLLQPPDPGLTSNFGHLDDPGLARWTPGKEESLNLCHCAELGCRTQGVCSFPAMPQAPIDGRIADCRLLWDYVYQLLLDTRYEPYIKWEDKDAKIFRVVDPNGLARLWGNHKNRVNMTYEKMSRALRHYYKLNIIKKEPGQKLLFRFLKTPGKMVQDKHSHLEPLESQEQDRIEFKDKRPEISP
A digest of the protocol: as §1

A further assay addresses T6, ELF5 (Homo sapiens, UniProt Q9UKW6-2 1-255).
T6 sequence: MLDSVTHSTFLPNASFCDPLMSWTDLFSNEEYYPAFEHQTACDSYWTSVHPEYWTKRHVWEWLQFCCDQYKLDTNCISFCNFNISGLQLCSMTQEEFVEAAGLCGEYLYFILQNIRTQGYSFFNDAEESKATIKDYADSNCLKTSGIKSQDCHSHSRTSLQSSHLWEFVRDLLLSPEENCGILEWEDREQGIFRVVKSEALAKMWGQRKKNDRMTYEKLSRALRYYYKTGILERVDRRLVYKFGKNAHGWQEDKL
The essentials: as §1

A further assay deals with T7, ETV3 (Homo sapiens, UniProt P41162-2 1-143).
T7 sequence: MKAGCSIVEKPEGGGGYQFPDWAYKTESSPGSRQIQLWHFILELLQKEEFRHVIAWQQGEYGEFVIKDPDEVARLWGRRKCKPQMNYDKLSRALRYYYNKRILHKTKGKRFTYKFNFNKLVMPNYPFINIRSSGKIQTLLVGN
A digest of the protocol:
as §1

A further assay addresses ETV6 (Homo sapiens, UniProt P41212 1-452). A digest of the protocol:
as §1

Sequence of ETV6 (P41212 whole entry): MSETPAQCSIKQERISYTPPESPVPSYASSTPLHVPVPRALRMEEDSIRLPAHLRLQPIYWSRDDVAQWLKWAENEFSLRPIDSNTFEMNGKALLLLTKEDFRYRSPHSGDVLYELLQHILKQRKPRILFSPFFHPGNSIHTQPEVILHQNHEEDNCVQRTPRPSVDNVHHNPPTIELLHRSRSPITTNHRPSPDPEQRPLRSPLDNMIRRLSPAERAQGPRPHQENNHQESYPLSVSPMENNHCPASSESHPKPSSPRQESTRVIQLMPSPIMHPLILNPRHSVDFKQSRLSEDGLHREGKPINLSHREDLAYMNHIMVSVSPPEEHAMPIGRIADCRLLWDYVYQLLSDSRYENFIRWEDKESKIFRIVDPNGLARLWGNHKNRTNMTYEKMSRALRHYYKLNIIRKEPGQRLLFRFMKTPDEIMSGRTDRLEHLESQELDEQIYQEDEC

Take AATTAG: the binding signal is 1.15 fold enrichment (6-mer frequency, TF over GST control) with ERF; 1.12 fold enrichment (6-mer frequency, TF over GST control) with ETV3L; 1.09 fold enrichment (6-mer frequency, TF over GST control) in the assay with ETS2; 1.06 fold enrichment (6-mer frequency, TF over GST control) with SPDEF; 1.25 fold enrichment (6-mer frequency, TF over GST control) in the assay with ETV7; 1.1 fold enrichment (6-mer frequency, TF over GST control) in the assay with ELF5. Further, the binding signal is 1.19 fold enrichment (6-mer frequency, TF over GST control) with ETV3 and 1.13 fold enrichment (6-mer frequency, TF over GST control) in the assay with ETV6.

In the case of TTACAG, the binding signal was 1.32 fold enrichment (6-mer frequency, TF over GST control) with ERF; 1.22 fold enrichment (6-mer frequency, TF over GST control) with ETV3L; 1.21 fold enrichment (6-mer frequency, TF over GST control) with ETS2; 1.18 fold enrichment (6-mer frequency, TF over GST control) with SPDEF; 1.22 fold enrichment (6-mer frequency, TF over GST control) with ETV7; 1.16 fold enrichment (6-mer frequency, TF over GST control) with ELF5. The binding signal with ETV3 is 1.16 fold enrichment (6-mer frequency, TF over GST control); with ETV6, 1.19 fold enrichment (6-mer frequency, TF over GST control).

For the sequence TTCCCG, the binding signal with ERF is 1.75 fold enrichment (6-mer frequency, TF over GST control); with ETV3L it was 1.9 fold enrichment (6-mer frequency, TF over GST control); with ETS2, 1.97 fold enrichment (6-mer frequency, TF over GST control); in the assay with SPDEF it was 2.05 fold enrichment (6-mer frequency, TF over GST control); with ETV7, 1.88 fold enrichment (6-mer frequency, TF over GST control); in the assay with ELF5 it was 2.91 fold enrichment (6-mer frequency, TF over GST control). Besides, the binding signal with ETV3 was 1.92 fold enrichment (6-mer frequency, TF over GST control); with ETV6, 2.15 fold enrichment (6-mer frequency, TF over GST control).

CTTCTC: the binding signal is 1.33 fold enrichment (6-mer frequency, TF over GST control) in the assay with ERF; 1.39 fold enrichment (6-mer frequency, TF over GST control) with ETV3L; 1.32 fold enrichment (6-mer frequency, TF over GST control) with ETS2; 1.33 fold enrichment (6-mer frequency, TF over GST control) in the assay with SPDEF; 1.32 fold enrichment (6-mer frequency, TF over GST control) with ETV7; 1.52 fold enrichment (6-mer frequency, TF over GST control) in the assay with ELF5. Further, the binding signal in the assay with ETV3 is 1.31 fold enrichment (6-mer frequency, TF over GST control); in the assay with ETV6, 1.37 fold enrichment (6-mer frequency, TF over GST control).

For TATCTC, the binding signal in the assay with ERF is 1.3 fold enrichment (6-mer frequency, TF over GST control); with ETV3L, 1.3 fold enrichment (6-mer frequency, TF over GST control); with ETS2, 1.27 fold enrichment (6-mer frequency, TF over GST control); with SPDEF it was 1.22 fold enrichment (6-mer frequency, TF over GST control); with ETV7, 1.21 fold enrichment (6-mer frequency, TF over GST control); with ELF5, 1.23 fold enrichment (6-mer frequency, TF over GST control). The binding signal in the assay with ETV3 was 1.13 fold enrichment (6-mer frequency, TF over GST control); with ETV6 it was 1.21 fold enrichment (6-mer frequency, TF over GST control).

CTTGCT: the binding signal is 1.36 fold enrichment (6-mer frequency, TF over GST control) with ERF; 1.37 fold enrichment (6-mer frequency, TF over GST control) with ETV3L; 1.21 fold enrichment (6-mer frequency, TF over GST control) in the assay with ETS2; 1.23 fold enrichment (6-mer frequency, TF over GST control) with SPDEF; 1.52 fold enrichment (6-mer frequency, TF over GST control) with ETV7; 1.27 fold enrichment (6-mer frequency, TF over GST control) in the assay with ELF5. Further, the binding signal was 1.33 fold enrichment (6-mer frequency, TF over GST control) with ETV3 and 1.36 fold enrichment (6-mer frequency, TF over GST control) with ETV6.

Take GATCTT: the binding signal in the assay with ERF is 1.15 fold enrichment (6-mer frequency, TF over GST control); with ETV3L it was 1.15 fold enrichment (6-mer frequency, TF over GST control); with ETS2, 1.15 fold enrichment (6-mer frequency, TF over GST control); in the assay with SPDEF, 1.42 fold enrichment (6-mer frequency, TF over GST control); with ETV7, 1.28 fold enrichment (6-mer frequency, TF over GST control); in the assay with ELF5 it was 1.29 fold enrichment (6-mer frequency, TF over GST control). Further, the binding signal with ETV3 was 1.24 fold enrichment (6-mer frequency, TF over GST control); with ETV6, 1.14 fold enrichment (6-mer frequency, TF over GST control).

With GATTCC, the binding signal was 1.15 fold enrichment (6-mer frequency, TF over GST control) in the assay with ERF; 1.22 fold enrichment (6-mer frequency, TF over GST control) with ETV3L; 1.14 fold enrichment (6-mer frequency, TF over GST control) with ETS2; 1.29 fold enrichment (6-mer frequency, TF over GST control) with SPDEF; 1.11 fold enrichment (6-mer frequency, TF over GST control) in the assay with ETV7; 1.21 fold enrichment (6-mer frequency, TF over GST control) with ELF5. The binding signal in the assay with ETV3 is 1.24 fold enrichment (6-mer frequency, TF over GST control); in the assay with ETV6, 1.14 fold enrichment (6-mer frequency, TF over GST control).
